Experimental data published in PubChem BioAssay.
For some assays here: Measured potencies and affinities stand elsewhere. Calls of active or inactive are those of the source. Unless noted, no rule for the calls is given here.

Experiments:
[1] = antimalarial activity against Dd2 strain (AID 2302;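 active = growth inhibition above 50% at the single 2 µM test dose, taken to imply half-maximal potency below 2 µM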;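 also: 0% = DMSO untreated growth and 100% = chloroquine plus artemisinin killed control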); conditions: P. falciparum Dd2 in RBCs, LDH growth readout, 72 h; at 2 µM; hits give high values
[2] = human hepatoma cell viability loss – ATP luminescence, cytotoxicity control for P. falciparum antimalarial project, primary screen (AID 2303;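 active = inhibition above 50%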;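 also: 0% = DMSO wells and 100% = digitonin-killed cells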); conditions: HepG2 viability, 24-48 h, at 10 µM, hits give high values
[3] = biological target: L-lactate dehydrogenase (Plasmodium falciparum (isolate CDC / Honduras)) (UniProt Q27743); assay: PfLDH activity inhibition – cell lysate, 3D7 strain, counter-screen for P. falciparum growth inhibition project (AID 2304);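 also: 0% = vehicle and 100% = reference inhibitor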; conditions: P. falciparum 3D7 crude extract, LDH APAD/NBT absorbance; at 2 µM; hits give high values
L-lactate dehydrogenase (Plasmodium falciparum (isolate CDC / Honduras)), sequence (Q27743 whole entry, looked up): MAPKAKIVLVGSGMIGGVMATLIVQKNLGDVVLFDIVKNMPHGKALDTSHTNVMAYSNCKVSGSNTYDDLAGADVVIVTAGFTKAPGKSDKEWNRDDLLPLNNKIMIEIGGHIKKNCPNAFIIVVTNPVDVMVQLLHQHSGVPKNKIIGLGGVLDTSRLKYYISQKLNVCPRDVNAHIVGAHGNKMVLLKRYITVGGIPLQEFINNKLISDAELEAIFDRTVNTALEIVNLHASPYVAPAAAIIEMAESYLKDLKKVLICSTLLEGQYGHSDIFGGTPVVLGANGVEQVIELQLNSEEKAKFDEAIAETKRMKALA

[4] = inhibition of 3D7 malaria parasite growth – strain 3D7 (AID 2306);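 also: 0% = DMSO wells and 100% = chloroquine plus artemisinin control wells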; conditions: P. falciparum 3D7 erythrocytic growth, LDH absorbance, 72 h; at 2 µM; hits give high values
[5] = biological target: Calcium-dependent protein kinase 1 (Plasmodium falciparum (isolate 3D7)) (UniProt P62344); assay: PfCDPK1 kinase inhibitors, biochemical, TCAMS library (AID 1159585; cut-off not given, nearly all actives have IC50 up to about 0.98 µM;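 also: inhibitors leave more ATP so luminescence rises with inhibition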); conditions: recombinant PfCDPK1, Kinase-Glo ATP depletion luminescence
Calcium-dependent protein kinase 1 (Plasmodium falciparum (isolate 3D7)), sequence (P62344 whole entry, looked up): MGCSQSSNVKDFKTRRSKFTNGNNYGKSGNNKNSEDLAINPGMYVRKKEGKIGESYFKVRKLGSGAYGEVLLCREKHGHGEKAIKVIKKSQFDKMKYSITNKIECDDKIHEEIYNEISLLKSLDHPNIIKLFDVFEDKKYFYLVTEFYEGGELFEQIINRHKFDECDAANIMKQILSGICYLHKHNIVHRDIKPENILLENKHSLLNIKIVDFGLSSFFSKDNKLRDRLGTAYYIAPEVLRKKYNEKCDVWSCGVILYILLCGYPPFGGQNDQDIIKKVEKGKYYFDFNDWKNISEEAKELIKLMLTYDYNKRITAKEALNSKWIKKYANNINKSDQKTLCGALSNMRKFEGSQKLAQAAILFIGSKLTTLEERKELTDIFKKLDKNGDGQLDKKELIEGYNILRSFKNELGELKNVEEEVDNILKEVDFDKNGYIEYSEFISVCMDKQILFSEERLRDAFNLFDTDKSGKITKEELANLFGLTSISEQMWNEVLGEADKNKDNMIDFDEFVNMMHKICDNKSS

[6] = biological target: Plasmodium falciparum protein kinase 6 (PK6, PF3D7_1337100) (UniProt Q8IDW1); assay: PfPK6 kinase inhibitors, biochemical, TCAMS library (AID 1159586); conditions: recombinant PfPK6, Kinase-Glo ATP depletion luminescence
Plasmodium falciparum protein kinase 6 (PK6, PF3D7_1337100), sequence (Q8IDW1 1-305): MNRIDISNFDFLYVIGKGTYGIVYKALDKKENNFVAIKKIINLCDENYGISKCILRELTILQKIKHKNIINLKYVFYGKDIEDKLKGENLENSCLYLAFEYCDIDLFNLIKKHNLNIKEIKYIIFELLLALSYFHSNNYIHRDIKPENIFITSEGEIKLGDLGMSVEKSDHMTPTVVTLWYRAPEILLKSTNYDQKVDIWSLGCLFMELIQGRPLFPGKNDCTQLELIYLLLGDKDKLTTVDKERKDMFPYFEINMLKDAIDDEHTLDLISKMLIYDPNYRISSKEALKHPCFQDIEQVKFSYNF

[7] = biological target: Protein kinase 7 (PK7), Plasmodium falciparum 3D7 (PF3D7_0213400) (UniProt Q7YTF7); assay: inhibition of Plasmodium PK7 catalytic activity – biochemical, TCAMS antimalarial set, Kinase-Glo luminescence (AID 1159587); conditions: recombinant PfPK7, Kinase-Glo ATP depletion luminescence
Protein kinase 7 (PK7), Plasmodium falciparum 3D7 (PF3D7_0213400), sequence (Q7YTF7 1-343): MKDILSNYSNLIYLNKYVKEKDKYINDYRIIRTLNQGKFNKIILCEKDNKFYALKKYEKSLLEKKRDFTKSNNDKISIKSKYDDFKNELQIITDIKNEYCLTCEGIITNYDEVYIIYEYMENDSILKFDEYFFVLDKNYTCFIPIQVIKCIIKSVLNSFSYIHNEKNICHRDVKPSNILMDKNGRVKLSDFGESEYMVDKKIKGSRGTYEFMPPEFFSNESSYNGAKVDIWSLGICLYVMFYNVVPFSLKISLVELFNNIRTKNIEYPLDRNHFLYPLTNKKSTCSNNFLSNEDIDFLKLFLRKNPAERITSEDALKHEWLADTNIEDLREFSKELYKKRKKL

[8] = biological target: Calcium-dependent protein kinase 4 (Plasmodium falciparum (isolate 3D7)) (UniProt Q8IBS5); assay: PfCDPK4 kinase inhibitors, biochemical, TCAMS library (AID 1159588; cut-off not given, nearly all actives have IC50 up to about 0.91 µM); conditions: recombinant PfCDPK4, Kinase-Glo ATP depletion luminescence
Calcium-dependent protein kinase 4 (Plasmodium falciparum (isolate 3D7)), sequence (Q8IBS5 whole entry, looked up): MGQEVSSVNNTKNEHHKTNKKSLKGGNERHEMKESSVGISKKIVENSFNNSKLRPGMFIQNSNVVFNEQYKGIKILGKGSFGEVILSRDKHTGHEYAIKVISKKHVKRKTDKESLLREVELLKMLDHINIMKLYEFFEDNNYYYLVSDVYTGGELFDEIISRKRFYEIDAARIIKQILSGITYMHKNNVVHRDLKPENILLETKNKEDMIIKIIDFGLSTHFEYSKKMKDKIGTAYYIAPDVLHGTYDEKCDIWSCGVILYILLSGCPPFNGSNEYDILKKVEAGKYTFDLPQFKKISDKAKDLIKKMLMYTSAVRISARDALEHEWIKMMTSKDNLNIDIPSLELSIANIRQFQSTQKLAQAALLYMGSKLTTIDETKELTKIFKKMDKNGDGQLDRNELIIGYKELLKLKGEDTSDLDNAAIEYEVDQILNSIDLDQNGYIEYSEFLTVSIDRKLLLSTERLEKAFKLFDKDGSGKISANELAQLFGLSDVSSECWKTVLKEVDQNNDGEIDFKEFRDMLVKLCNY

O=c1cc(NCC2(CNCc3cn(Cc4ccccc4)c4ccccc34)CCCCC2)[nH]c2ccccc12
active: growth inhibition [1] 56% | growth inhibition [4] 100%
inactive: inhibition [2] 27% | inhibition [3] 1% | outcome [5] | outcome [6] | outcome [7] | outcome [8]

CC(C)(C)OC(=O)NCC(=O)N(Cc1ccccc1)Cc1ccccc1
active: growth inhibition [1] 93% | growth inhibition [4] 97%
inactive: inhibition [2] -10% | inhibition [3] 2% | outcome [5] | outcome [6] | outcome [7] | outcome [8]

CCc1c(CCNC/C=C/C=C/CNCCc2ccc(OC)c(OC)c2CC)ccc(OC)c1OC
active: growth inhibition [1] 99% | inhibition [2] 75% | growth inhibition [4] 100%
inactive: inhibition [3] 3% | outcome [5] | outcome [6] | outcome [7] | outcome [8]

CC(CN(C)C)C(=O)Nc1ccc(-c2ccc(-c3nc4ccc(C(F)(F)F)cc4[nH]3)cc2)cc1 (configuration not stated)
inactive: inhibition [2] 14% | inhibition [3] 2% | outcome [5] | outcome [6] | outcome [7] | outcome [8]
active: growth inhibition [1] 93% | growth inhibition [4] 101%

Cc1ccc2nc(C)cc(NN=Cc3cccc([N+](=O)[O-])c3)c2c1
active: growth inhibition [1] 99% | growth inhibition [4] 102%
inactive: inhibition [2] 0% | inhibition [3] 1% | outcome [5] | outcome [6] | outcome [7] | outcome [8]

CCCC(C)Nc1nc(C)cc(N[C@@H](Cc2ccccc2)C(=O)Nc2ccccc2)n1 (some centres not stated)
inactive: inhibition [3] -2% | outcome [5] | outcome [6] | outcome [7] | outcome [8]
active: growth inhibition [1] 67% | inhibition [2] 50% | growth inhibition [4] 100%

CC(C)C(=O)ONC1=NC(C)(C)N(OCCCOc2cc(Cl)c(Cl)cc2Cl)C(NOC(=O)C(C)C)=N1
inactive: inhibition [3] -9% | outcome [5] | outcome [6] | outcome [7] | outcome [8]
active: growth inhibition [1] 93% | inhibition [2] 64% | growth inhibition [4] 92%

O=[N+]([O-])c1cc(C(c2ccc(O)c([N+](=O)[O-])c2)C(Cl)(Cl)Cl)ccc1O
inactive: inhibition [2] 2% | inhibition [3] 3% | outcome [5] | outcome [6] | outcome [7] | outcome [8]
active: growth inhibition [1] 98% | growth inhibition [4] 93%

COc1ccc(C(=O)NC(Nc2ccc([N+](=O)[O-])cc2)C(Cl)(Cl)Cl)cc1 (configuration not stated)
inactive: inhibition [2] 15% | inhibition [3] 1% | outcome [5] | outcome [6] | outcome [7] | outcome [8]
active: growth inhibition [1] 83% | growth inhibition [4] 95%

O=C(Nc1cc(C(F)(F)F)cc(C(F)(F)F)c1)Nc1ccc(Cl)c(Cl)c1
inactive: inhibition [3] 0% | outcome [5] | outcome [6] | outcome [7] | outcome [8]
active: growth inhibition [1] 100% | inhibition [2] 58% | growth inhibition [4] 101%

CCOP(=O)(OCC)c1ccc(OC)c(-c2ccc[nH]2)c1
inactive: growth inhibition [1] 10% | inhibition [2] -13% | inhibition [3] -2% | outcome [5] | outcome [6] | outcome [7] | outcome [8]
active: growth inhibition [4] 95%

COc1cccc(-c2cc(C(F)(F)F)n3ncc(C(=O)Nc4cc(C)ccc4O)c3n2)c1
active: growth inhibition [1] 99% | growth inhibition [4] 98%
inactive: inhibition [2] -4% | inhibition [3] 3% | outcome [5] | outcome [6] | outcome [7] | outcome [8]

CCC(CC)OC(=O)C(C)c1cccc(C(=O)c2ccccc2)c1 (configuration not stated)
inactive: growth inhibition [1] 0% | inhibition [2] -8% | inhibition [3] 6% | outcome [5] | outcome [6] | outcome [7] | outcome [8]
active: growth inhibition [4] 93%

Fc1ccc2c(NN=CC=Cc3ccccc3)ccnc2c1
active: growth inhibition [1] 98% | growth inhibition [4] 101%
inactive: inhibition [2] -2% | inhibition [3] -3% | outcome [5] | outcome [6] | outcome [7] | outcome [8]

CCCc1cc(Cc2cnc(N)nc2N)cc(CCC)c1OCCCCC(=O)OC
active: growth inhibition [4] 94%
inactive: growth inhibition [1] -5% | inhibition [2] -7% | inhibition [3] -5% | outcome [5] | outcome [6] | outcome [7] | outcome [8]

CCOc1ccc2ccccc2c1C(=O)Nc1cc(C)nn1-c1nc(C)cc(=O)[nH]1
inactive: inhibition [2] 28% | inhibition [3] -1% | outcome [5] | outcome [6] | outcome [7] | outcome [8]
active: growth inhibition [1] 86% | growth inhibition [4] 93%

Cc1ccccc1C1CCN(C2CCC(NC(=O)c3csc(-c4cccc(Cl)c4)n3)CC2)CC1 (configuration not stated)
inactive: growth inhibition [1] 42% | inhibition [2] 33% | inhibition [3] 3% | outcome [5] | outcome [6] | outcome [7] | outcome [8]
active: growth inhibition [4] 85%

Cc1cccc2[nH]c(-c3cccc(-c4cccc(NC(=O)Cc5cnc[nH]5)c4)c3)nc12
inactive: inhibition [2] 32% | inhibition [3] -4% | outcome [5] | outcome [6] | outcome [7] | outcome [8]
active: growth inhibition [1] 100% | growth inhibition [4] 102%

CNC(=O)c1cc(S(=O)(=O)N2CCN(c3ccccn3)CC2)c(C)s1
active: growth inhibition [1] 52% | growth inhibition [4] 91%
inactive: inhibition [2] -2% | inhibition [3] -1% | outcome [5] | outcome [6] | outcome [7] | outcome [8]
